The text below walks through data of ChEMBL document CHEMBL1201862, “PubChem BioAssay data set” (2004).

Several values for one entry are separate records, joined by “and”; a condition that tells them apart may be missing. Identical values can stand only once.

The IC90 is the point of the concentration-response curve where the effect stands at 90%.

A short description of the experiment: A High Throughput Confirmatory Assay used to Identify Novel Compounds that Inhibit Mycobacterium Tuberculosis in the absence of Glycerol using Purified and Synthesized Compounds (7). In kind it is functional.
In the case of `CC1CCN(C(=O)c2ccc(CNc3c(N4CCCC4)c(=O)c3=O)cc2)CC1`, the IC90 is > 100 µM (active).

As to `CC(C)OC(=O)CSc1ncnc2c1cnn2-c1ccccc1`, the IC90 was > 100 µM (active).

As to `COc1ccc(N2CCN(C(=O)c3ccc(CNc4c(N5CCOCC5)c(=O)c4=O)cc3)CC2)cc1`, the IC90 is > 100 µM (active).

On to `CC1CCCN(C(=O)C2CCC(CNc3c(N4CCCCC4)c(=O)c3=O)CC2)C1` (stereo not drawn), for which the concentration for an effect of 90% (IC90) is > 100 µM (active).

For `O=C(c1ccc(CNc2c(N3CCCC3)c(=O)c2=O)cc1)N1CC=C(c2ccccc2)CC1`, the IC90 was > 68.8 µM (active) and > 79.4 µM (active).

For the compound `O=C(NCCc1ccc(Cl)cc1)C1CCC(CNc2c(N3CCCCC3)c(=O)c2=O)CC1` (stereo not drawn), the concentration for an effect of 90% (IC90) was > 100 µM (active).

As for `CC(=O)c1ccc(NC(=O)c2ccc(CNc3c(N4CCOCC4)c(=O)c3=O)cc2)cc1`, the 90% effect concentration (IC90) was > 100 µM (active).

Consider `CC1CCCN(C(=O)c2ccc(CNc3c(N4CCCCC4)c(=O)c3=O)cc2)C1` (stereo not drawn), for which the IC90 was > 100 µM (active).

As to `O=C(C1CCC(CNc2c(N3CCCCC3)c(=O)c2=O)CC1)N1CCCCC1` (stereo not drawn), the 90% effect concentration (IC90) was > 100 µM (active).

With `O=C(c1ccc(CNc2c(N3CCCC3)c(=O)c2=O)cc1)N1CCc2ccccc2C1`, the IC90 was > 100 µM (active).

`O=C(NCCc1ccc(Cl)cc1)c1ccc(CNc2c(N3CCOCC3)c(=O)c2=O)cc1`: the 90% effect concentration (IC90) was > 100 µM (active).

For `CC1CC(C)CN(C(=O)C2CCC(CNc3c(N4CCCCC4)c(=O)c3=O)CC2)C1` (stereo not drawn), the IC90 is > 75 µM (active) and > 100 µM (active).

For the compound `CC1CC(C)CN(C(=O)c2ccc(CNc3c(N4CCCC4)c(=O)c3=O)cc2)C1` (stereo not drawn), the concentration for an effect of 90% (IC90) was > 100 µM (active).
